SENP6 inh = SENP6 protease inhibitors, primary screen, biochemical, luminescence, uHTS; 330,000 compounds, 1.8% hits; Recombinant SENP6 catalytic domain, aminoluciferin luminescence; inhibition, % at 10 µM;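 active = inhibition above about 50% at the single tested dose, limit read from the data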
SENP8 block-1 = human SENP8 protease inhibitors, primary screen, biochemical, fluorescence, Nedd8 protein substrate, uHTS. Sentrin-specific protease 8 (Homo sapiens), Q96LD8. recombinant SENP8. inhibition, % at 20 µM. 360,000 compounds, 0.64% hits. AID 602440, 2012; in the data active = inhibition mostly above about 40%, no sharp cut-off; inactive = mostly below about 27%
Target sequence (Q96LD8 whole entry, looked up): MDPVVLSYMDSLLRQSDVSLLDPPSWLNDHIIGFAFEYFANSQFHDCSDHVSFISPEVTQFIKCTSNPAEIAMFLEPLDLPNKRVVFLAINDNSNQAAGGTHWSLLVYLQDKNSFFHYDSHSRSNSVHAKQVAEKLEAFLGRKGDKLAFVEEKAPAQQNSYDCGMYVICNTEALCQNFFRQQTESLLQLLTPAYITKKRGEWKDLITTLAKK
Platelet DG rel = inhibitors of platelet dense granule secretion, primary screen, cell-based, MLPCN, human platelets. 300,000 compounds, 0.22% hits. human platelet-rich plasma, SFLLRN dense granule ATP release, luminescence. inhibition, %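 (compounds screened at 7.5 µM in platelet-rich plasma)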. AID 1663, 2009;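 active = mean replicate score, as percent of positive control, at or above 50; inconclusive = mean below 50 but at least one replicate at or above 50; inactive = mean and every replicate below 50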
SENP7 block = SENP7 protease inhibitors, primary screen, biochemical, luminescence, uHTS. Sentrin-specific protease 7 (Homo sapiens), Q9BQF6. recombinant SENP7, Z-RLRGG-aminoluciferin luminescence, 40 min. inhibition, % at 5 µM. 330,000 compounds, 1.5% hits. AID 434973, 2010;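 active = inhibition above about 50% at the single test dose, limit read from the data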
Target sequence (Q9BQF6 706-1050 limits assumed): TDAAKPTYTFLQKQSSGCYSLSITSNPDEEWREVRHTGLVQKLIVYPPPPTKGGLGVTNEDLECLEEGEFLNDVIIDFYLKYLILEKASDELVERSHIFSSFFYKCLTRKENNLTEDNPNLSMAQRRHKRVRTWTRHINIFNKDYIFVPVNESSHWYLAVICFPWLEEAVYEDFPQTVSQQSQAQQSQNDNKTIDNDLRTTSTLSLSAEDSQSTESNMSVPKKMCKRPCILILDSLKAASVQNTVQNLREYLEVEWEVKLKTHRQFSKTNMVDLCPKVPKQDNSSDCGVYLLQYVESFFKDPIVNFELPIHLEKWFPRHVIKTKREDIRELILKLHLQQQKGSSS
SENP8 block-2 = SENP8 protease inhibitors, primary screen, biochemical, luminescence; Sentrin-specific protease 8 (Homo sapiens), Q96LD8; purified SENP8, Z-RLRGG-aminoluciferin cleavage; inhibition, % at 10 µM; 330,000 compounds, 1.2% hits; AID 2540, 2010; in the data active = inhibition above about 50%
Of the large screens only hits and unclear results are named; the others gave an inactive call. The list is not random: actives were taken first. Their share in the collection is about 2.4%.

COc1cccc(OC)c1C1=CC(=O)C[C@H](c2ccc3c(c2)OCO3)C1	none (no result: Platelet DG rel)
O=C(COC(=O)C1CC1)Nc1ccc(OC(F)F)cc1	none
Cc1onc(-c2c(F)cccc2Cl)c1C(=O)Nc1cc2cc([N+](=O)[O-])ccc2oc1=O	none (no result: SENP6 inh, Platelet DG rel, SENP7 block, SENP8 block-2)
CC(=C/c1ccco1)/C=N/NC(=O)CSc1nnc(SCc2ccc(C)cc2)s1	none
CCOC(=O)c1csc(-c2ccc(OC)c(OC)c2)n1	none
N/C(=N\OC(=O)/C=C/c1ccccc1)c1ccc(Cl)cc1	none
O=[N+]([O-])c1ccc(O)c(/C=N/n2cnc3ccccc32)c1	SENP6 inh 76, SENP8 block-2 56
c1ccc(NCc2nc3ccccc3n2CCOc2ccccc2)cc1	SENP6 inh 66.0
CCN1CCc2nc3sc(C(=O)N4CCc5ccccc5C4)c(N)c3cc2C1	none
CCN1C(=O)/C(=C\N2CCCc3ccccc32)SC1=S	none
COC(=O)C1=C(C)NC(C)=C(C(=O)OC)C1c1ccc2ccccc2n1	none
CC(C)[C@H](NC(=O)OC(C)(C)C)c1cc(C(=O)NCCO)c(N)s1	none (no result: SENP6 inh, Platelet DG rel, SENP7 block, SENP8 block-2)
CC(=O)Nc1ccc(S(=O)(=O)N(C)CC(=O)N(C)Cc2sccc2C)cc1	none (no result: Platelet DG rel)
O=C(Cc1ccc(Br)cc1)Nc1ncc([N+](=O)[O-])s1	SENP6 inh 94, SENP7 block 53, SENP8 block-2 92
COc1ccccc1CN1CCC(CNS(=O)(=O)c2cc(-c3onc(C)c3C)ccc2OC)CC1	none
CCOC(=O)Cn1nc(C)n(-c2ccccc2)c1=O	none
CC1=NN(c2ccccc2)C(=O)/C1=C\N(O)c1ccccc1	SENP8 block-1 76
Cc1ccc(O)c(N=CC2=C(O)c3ccccc3C2=O)c1	SENP8 block-1 84
O=C(O)c1cc(O)ccc1NC(=O)c1cccc2ccccc12	none
CCC(CO)Oc1cc(NCc2ccc(C)cc2)c2ncn(C(C)C)c2c1 (stereo not given)	none (no result: Platelet DG rel)
COc1cc2c(cc1OC)-c1cc(NC3CCCCC3)nc(=O)n1CC2	Platelet DG rel 65
CCCCCCOC(=O)Nc1ccc(S(=O)(=O)Nc2cccc([N+](=O)[O-])c2)cc1	SENP6 inh 52
COc1ccccc1C(=O)Nc1c[nH]c(=O)[nH]c1=O	Platelet DG rel 96
CN(C)c1ccc(CNc2nc3ccccc3s2)cc1	SENP6 inh 82, SENP7 block 95, SENP8 block-2 54 (no result: SENP8 block-1)
CC(OC(=O)C1CCN(c2ccc(C(F)(F)F)cn2)CC1)C(=O)Nc1cccc([N+](=O)[O-])c1 (stereo not given)	none (no result: Platelet DG rel)
O=[N+]([O-])c1ccccc1NCCOc1ccccc1	SENP6 inh 82.3, SENP7 block 73.3, SENP8 block-2 59.9
CCCCn1c(=O)c2c(nc3n2CCCN3Cc2ccccc2)n(C)c1=O	none
COc1ccccc1-c1nc(-c2ccc(C)nc2OC)no1	none
Cn1cc(C(=O)Nc2ccc3c(c2)CCC3)cn1	none
Cn1c(=O)n(C)c2cc(S(=O)(=O)NCc3ccccc3)ccc21	Platelet DG rel 51.7
COCCCNC(=O)C[C@@H]1C[C@@]2(C(=O)OC)CC(C)(C)CC=C2N(Cc2ccc3c(c2)OCO3)C1=O	none (no result: SENP6 inh, Platelet DG rel, SENP7 block, SENP8 block-2)
O=C(N/N=C/c1ccc([N+](=O)[O-])s1)c1ccccc1	SENP6 inh 50
Cc1cccc(CSc2ccc(-c3ccco3)nn2)c1	SENP6 inh 52
CCOC(=O)c1cc2c(=Cc3ccc(N(C)C)cc3)c3ccccc3n2[n+]1C	SENP8 block-1 91 (no result: SENP6 inh, Platelet DG rel, SENP7 block, SENP8 block-2)
FC(F)Oc1ccccc1/C=N/Nc1nc2ccccc2o1	none
O=C1c2c(O)ccc(O)c2C(=O)c2c(NCCNCCO)ccc(NCCNCCO)c21	SENP8 block-1 51 (no result: Platelet DG rel)
COc1ccc(/C(N)=N/OC(=O)C2CCCCC2)cc1OC	none
Oc1ccc(Cl)cc1/C=C/c1ccc2cccc(O)c2n1	none
O=C(Nc1c[nH]c(=O)[nH]c1=O)c1ccccc1Cl	none
Fc1ccc(-c2cc3nc4c(c(N5CCOCC5)n3n2)CCCC4)cc1	none
Cc1ccccc1/C=C1\Oc2ccccc2C1=O	SENP6 inh 78, SENP7 block 51, SENP8 block-2 63 (no result: Platelet DG rel)
CS(=O)(=O)c1ccc2nc(NC(=O)c3ccco3)sc2c1	none
O=C(COC(=O)CN1C(=O)C2CC=CCC2C1=O)Nc1cccc([N+](=O)[O-])c1 (stereo not given)	none (no result: SENP6 inh, Platelet DG rel, SENP7 block, SENP8 block-2)
COc1ccc(C=Nc2cccc3c(=O)[nH][nH]c(=O)c23)c2ccccc12	none
COc1ccc(NS(=O)(=O)c2ccc(NC(=S)NC(=O)c3cccc(F)c3)cc2)nn1	SENP6 inh 92, SENP7 block 80, SENP8 block-2 85
Cc1cc(Cl)ccc1OCCCC(=O)OCC(=O)Nc1cccc(S(N)(=O)=O)c1	none (no result: Platelet DG rel)
Cc1cc(C)nc(NC(=O)/C=C/c2ccccc2Cl)c1	SENP6 inh 83, SENP7 block 81
Cc1ccc(CSc2nnc(SCC(=O)N/N=C/c3ccc(C(=O)O)cc3)s2)cc1	SENP6 inh 91.7, SENP7 block 55.1, SENP8 block-2 71.8
CC1=NC(=O)C(N=Nc2ccccc2)N1c1ccccc1 (stereo not given)	SENP8 block-1 46
OC1(C(F)(F)F)CC(c2ccc3ccccc3c2)=NO1 (stereo not given)	none
COc1cccc(/C=C2\CCc3ccccc3C2=O)c1	SENP6 inh 99, SENP7 block 94, SENP8 block-2 95
CN(C)c1ncc(C2=C(Cl)C(=O)C(N3CCCC3)=C(Cl)C2=O)s1	SENP8 block-1 46
CC(=S)/C=C1\Sc2ccccc2N1C	none
Cc1[nH]n(-c2ccccc2)c(=O)c1/C=N/NC(=O)c1cccc(F)c1	none
Cc1ccc(CSc2nnc(SCC(=O)N/N=C/c3ccccc3OCC(=O)O)s2)cc1	SENP6 inh 87.9, SENP8 block-2 59.5
O=C(COc1ccc(S(=O)(=O)N2CCCC2)cc1)NCC1CCCO1 (stereo not given)	none
Cc1cc(SCC(=O)N/N=C/c2ccc(O)c(O)c2O)c(C)cc1Br	SENP8 block-1 35
CCN(CC)C(=O)C(=O)Nc1ccc(OC)c(Cl)c1	none
COc1ccc(/C=C2/SC(=S)N(CCC(=O)N3CCN(C)CC3)C2=O)cc1	SENP8 block-1 36.8
C/C(=N\NC(=O)c1nnn(-c2nonc2N)c1CSc1ccccc1)c1ccc2c(c1)OCO2	none
Cc1ccc(-c2ccc(CO)o2)cc1N	none
Cc1ccsc1/C=N/Nc1ccc(F)cc1F	SENP6 inh 50, SENP8 block-2 56
CC1=NN(c2ccccc2)C(=O)C1=Cc1ccccc1	SENP8 block-1 50 (no result: SENP6 inh, Platelet DG rel, SENP7 block, SENP8 block-2)
S=C(Nc1ccccc1)c1nc2ccccc2s1	SENP7 block 67

Assay outcomes deposited in PubChem by several laboratories.
